Usually AC50 stands for the midpoint of the concentration-response curve, whichever way the signal moves.

Structures are written as SMILES. “And” between values parts separate entries of the source, which are not always exact repeats. Equal values may be shown once. Records with an inconclusive call do not appear. Where a structure was tested more than once in an assay, its records may differ in their call. The source made the active and inactive calls. The calls were made as follows, unless noted: active = hit-call score of the fitted dose curve at least 0.9, where 1 is the maximum; inactive = score below 0.9.

The nature of assay [1]: ATG_TAL_CIS: Attagene CIS-FACTORIAL HepG2 Assay for human TAL Basal Promoter (AID 2282966).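 Also: background control endpoint measuring basal TAL promoter reporter mRNA not a specific factor.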 The following applies: HepG2 Attagene cis-factorial TAL promoter reporter; actives raise or lower the signal. In a few lines:
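Fluorescence of labelled reporter cDNA fragments, resolved by capillary electrophoresis, gave the readout. Human HepG2 liver cells carried transiently transfected cis-element reporter units and were treated for 24 hours; activity was fitted bidirectionally against DMSO.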

The nature of assay [2]: ATG_M_19_TRANS: Attagene TRANS-FACTORIAL HepG2 Assay for M19 Transcription Factor (Internal Marker) (AID 2282974; active = hit-call score of the fitted dose curve at least 0.9, where 1 is the maximum). The following applies: HepG2 Attagene TRANS-FACTORIAL M19 internal marker reporter. In a few lines: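 24 h chemical exposure of transiently transfected HepG2 (MRTU library). RNA → oligo(dT) RT → PCR → 6-FAM labelling → HpaI cut → CE fluorescence. Positive-direction fit vs DMSO baseline; background internal-marker readout.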

The nature of assay [3]: ATG_Ets_CIS: Attagene CIS-FACTORIAL HepG2 Assay for human Erythroblast Transformation Specific (ETS) (AID 2282941). The following applies: HepG2 ETS cis-reporter transcription, actives raise or lower the signal. Put shortly: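 HepG2 cells transfected with multiple cis-regulated reporter units measuring endogenous ETS-driven transcription, 24 h after dosing. Reporter mRNA quantified by RT-PCR with capillary electrophoresis; bidirectional fit relative to DMSO.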

Assay [4] can be described thus: BSK_3C_uPAR: BioMAP Diversity Plus: 3C Assay for Urokinase-type plasminogen activator receptor (uPAR) Biomarker Activity (AID 2282998). The following applies: BioMAP 3C HUVEC, uPAR biomarker ELISA; actives raise or lower the signal. In a few lines: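 In this endothelial cell-based assay, human umbilical vein primary cells were treated with chemicals and harvested at 24 h. uPAR was quantified using ELISA, with gains or losses fitted relative to DMSO controls.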
(In general: In an ELISA, binding on a coated surface is turned into a signal by an enzyme label.)

Assay [5] is described as follows: BSK_3C_VCAM1: BioMAP Diversity Plus: 3C Assay for Vascular cell adhesion molecule 1 (VCAM1) Biomarker Activity (AID 2282999). As to conditions: BioMAP 3C HUVEC, VCAM1 ELISA, cytokine-stimulated; actives raise or lower the signal. Put shortly: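 Human umbilical vein endothelial cells (3C system), biomarker read by ELISA 24 h after dosing; bidirectional fit against DMSO baseline. Cytotoxicity tracked by SRB total-protein staining in parallel cultures at biomarker time.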

Assay [6] is described as follows: BSK_4H_Eotaxin3: BioMAP Diversity Plus: 4H Assay for Eotaxin 3 Biomarker Activity (AID 2283000).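 As to outcome: CCL26 protein level quantified by ELISA in parallel with SRB cytotoxicity check.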 The following applies: primary human endothelial cells (HUVEC); actives raise or lower the signal. In a few lines:
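Chemicals were added to human umbilical vein endothelium cultures, and Eotaxin-3 was quantified by ELISA at 24 h. Values were derived by bidirectional fitting with DMSO serving as negative control and activity baseline.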

Read-out in assay [7]: Interleukin-1 alpha (IL1a), IL1A (gene 3552)
The experiment in a line: BSK_BE3C_IL1a: BioMAP Diversity Plus: BE3C Assay for Interleukin-1 alpha (IL1a) Biomarker Activity (AID 2283016). As to conditions: primary human bronchial epithelial cells; actives raise or lower the signal. In a few lines: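 BE3C primary human bronchial epithelium; cpd 24 h; IL-1a by ELISA; bidirectional fit vs DMSO; parallel SRB (0.1% SRB, 10% TCA fix, 560 nm) for cytotoxicity.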

Read-out in assay [8]: Collagen III, COL3A1 (gene 1281)
The experiment in a line: BSK_hDFCGF_CollagenIII: BioMAP Diversity Plus: hDFCGF Assay for Collagen III Biomarker Activity (AID 2283056). The following applies: primary human foreskin fibroblasts; actives raise or lower the signal. Put shortly:
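ELISA read-out of collagen III from human skin fibroblast cultures sampled 24 h post-dosing. Values were derived by bidirectional fitting relative to the DMSO vehicle control.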

Read-out in assay [9]: Epidermal growth factor receptor (EGFR), EGFR (gene 1956)
The experiment in a line: BSK_hDFCGF_EGFR: BioMAP Diversity Plus: hDFCGF Assay for Epidermal growth factor receptor (EGFR) Biomarker Activity (AID 2283057). As to conditions: primary human foreskin fibroblasts; actives raise or lower the signal. Put shortly: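 hDFCGF system, primary human foreskin fibroblasts; compound 24 h; EGFR measured by ELISA; DMSO = negative control/baseline; bidirectional fitting.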

Read-out in assay [10]: Vascular cell adhesion molecule 1 (VCAM1), VCAM1 (gene 7412)
Briefly: BSK_hDFCGF_VCAM1: BioMAP Diversity Plus: hDFCGF Assay for Vascular cell adhesion molecule 1 (VCAM1) Biomarker Activity (AID 2283065). The following applies: primary human foreskin fibroblasts; actives raise or lower the signal. In a few lines: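 Human foreskin fibroblast primary cells, chemical exposure 24 h; VCAM-1 by ELISA; bidirectional fit, DMSO = negative control/baseline.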

Read-out in assay [11]: Intercellular Adhesion Molecule 1 (ICAM1), ICAM1 (gene 3383)
The experiment in a line: BSK_KF3CT_ICAM1: BioMAP Diversity Plus: KF3CT Assay for Intercellular Adhesion Molecule 1 (ICAM1) Biomarker Activity (AID 2283067). As to conditions: primary human keratinocytes with fibroblasts; actives raise or lower the signal. Put shortly:
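ICAM-1 levels are measured by ELISA 24 h after dosing a primary human co-culture of keratinocytes and foreskin fibroblasts. Activity in either direction is fitted relative to DMSO vehicle.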

Read-out in a further assay: CD40, CD40 (gene 958)
The experiment in a line: BSK_LPS_CD40: BioMAP Diversity Plus: LPS Assay for CD40 Biomarker Activity (AID 2283076). As to conditions: primary human HUVEC with PBMC; actives raise or lower the signal. In a few lines:
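Cells were dosed, incubated 24 h, then assayed for CD40 by ELISA. Gain or loss of signal was analysed relative to DMSO controls. The culture paired human umbilical vein endothelium with peripheral blood mononuclear cells.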

Read-out in assay [12]: E-selectin (Homo sapiens) (UniProt P16581)
The experiment in a line: BSK_LPS_Eselectin: BioMAP Diversity Plus: LPS Assay for Eselectin Biomarker Activity (AID 2283077). As to conditions: primary human HUVEC with PBMC; actives raise or lower the signal. In a few lines:
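Primary human vascular co-culture (endothelium plus PBMC) was dosed with chemical, then E-selectin quantified by ELISA at 24 h. Endpoint values derive from bidirectional curve fitting relative to DMSO.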

Read-out in assay [13]: Interleukin-1 alpha (IL1a), IL1A (gene 3552)
Briefly: BSK_LPS_IL1a: BioMAP Diversity Plus: LPS Assay for Interleukin-1 alpha (IL1a) Biomarker Activity (AID 2283080). As to conditions: primary human HUVEC with PBMC; actives raise or lower the signal. In a few lines: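 ELISA read-out of IL-1 alpha from a human primary vascular co-culture (endothelium plus PBMC) under LPS, sampled 24 hours post-dosing. Activity was fitted in both directions relative to DMSO controls.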

Read-out in assay [14]: Monocyte Chemoattractant Protein-1 (MCP1), CCL2 (gene 6347)
Briefly: BSK_LPS_MCP1: BioMAP Diversity Plus: LPS Assay for Monocyte Chemoattractant Protein-1 (MCP1) Biomarker Activity (AID 2283081). As to conditions: primary human HUVEC with PBMC; actives raise or lower the signal. Put shortly: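 Human endothelial–PBMC co-cultures were dosed with chemical, then LPS-driven MCP-1 levels were quantified by ELISA at 24 h. Activity in either direction was fitted versus DMSO negative control.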

The nature of assay [15]: BSK_LPS_PGE2: BioMAP Diversity Plus: LPS Assay for Prostaglandin E2 (PGE2) Biomarker Activity (AID 2283082).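 As to AC50: secreted prostaglandin E2 measured by ELISA in LPS-stimulated co-culture.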 As to conditions: primary human HUVEC with PBMC; actives raise or lower the signal. In a few lines: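 LPS-activated HUVEC/PBMC co-culture; cmpd dosed, 24 h; PGE2 by ELISA; bidirectional fit vs DMSO; SRB (0.1%, TCA-fixed, 560 nm) in parallel plates for overt cytotox.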

Read-out in assay [16]: Macrophage colony-stimulating factor (MCSF), CSF1 (gene 1435)
The experiment in a line: BSK_LPS_MCSF: BioMAP Diversity Plus: LPS Assay for Macrophage colony-stimulating factor (MCSF) Biomarker Activity (AID 2283083). As to conditions: primary human HUVEC with PBMC; actives raise or lower the signal. In a few lines:
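ELISA readout of M-CSF after 24 h compound exposure in a human endothelial/PBMC co-culture. Activity, in either direction, is fitted relative to DMSO vehicle.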

Read-out in the next assay: CD69, CD69 (gene 969)
The experiment in a line: BSK_SAg_CD69: BioMAP Diversity Plus: SAg Assay for CD69 Biomarker Activity (AID 2283089).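 As to AC50: cell surface CD69 protein quantified by ELISA with fluorescence detection.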 As to conditions: primary human HUVEC with PBMC; actives raise or lower the signal. Put shortly:
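HUVEC co-cultured with PBMC were dosed with chemical, and CD69 was measured by ELISA with fluorescence read-out 24 h later. Bidirectional curve fitting used DMSO as negative control and activity baseline.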

Assay [17] can be described thus: BSK_SAg_PBMCCytotoxicity: PBMC Cytotoxicity Assessment in the BioMAP Diversity Plus: SAg Assay (AID 2283093).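 Also: PBMC viability measured as Alamar Blue reduction fluorescence at 546/580 nm; fitted both ways against DMSO so a hit may be loss or gain of signal.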 The following applies: primary human HUVEC with PBMC. In a few lines:
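HUVEC/PBMC co-culture; PBMC exposed to chemical 1 h before SEB and TSST-1 activation (20 ng/mL each), incubated 90 h, then Alamar Blue 6 h, fluorescence 546/580 nm. Bidirectional fit versus DMSO baseline.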

Assay [18] can be described thus: ATG_M_06_CIS: Attagene CIS-FACTORIAL HepG2 Assay for M06 Transcription Factor (Internal Marker) (AID 2282950). As to conditions: HepG2 Attagene CIS-FACTORIAL M06 internal marker reporter; actives raise or lower the signal. Put shortly:
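Cells (HepG2, transiently carrying cis-driven reporter units) receive chemical for 24 h before RNA isolation. Reporter cDNA is PCR-amplified, FAM-labelled by primer extension, HpaI-digested and sized on a capillary analyser.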

E-selectin (Homo sapiens), sequence (P16581 whole entry, looked up): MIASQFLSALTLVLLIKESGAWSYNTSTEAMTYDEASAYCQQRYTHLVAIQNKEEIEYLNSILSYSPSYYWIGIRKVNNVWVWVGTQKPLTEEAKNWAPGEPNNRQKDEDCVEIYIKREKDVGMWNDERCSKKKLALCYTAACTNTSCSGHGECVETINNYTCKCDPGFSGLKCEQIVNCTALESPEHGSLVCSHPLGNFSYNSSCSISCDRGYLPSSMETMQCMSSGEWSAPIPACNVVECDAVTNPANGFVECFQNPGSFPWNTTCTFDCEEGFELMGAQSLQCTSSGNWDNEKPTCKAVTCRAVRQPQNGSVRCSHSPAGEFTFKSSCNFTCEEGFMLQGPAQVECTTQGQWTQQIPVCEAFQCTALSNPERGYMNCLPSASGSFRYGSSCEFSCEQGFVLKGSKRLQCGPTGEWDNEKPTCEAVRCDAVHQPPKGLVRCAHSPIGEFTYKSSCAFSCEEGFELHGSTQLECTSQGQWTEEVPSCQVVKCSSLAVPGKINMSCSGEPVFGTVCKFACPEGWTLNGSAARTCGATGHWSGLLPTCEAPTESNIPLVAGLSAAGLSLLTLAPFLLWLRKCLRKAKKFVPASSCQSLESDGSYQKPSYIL

Turning to `CCC(C)(CCC(C)C)C(=O)O` (stereo unspecified), the compound was called inactive in [1] and in assay [2].

For the compound `CCO[Si](CCCN)(OCC)OCC`, the result in assay [3], in [1] and in assay [2] was inactive.

`COc1cc(CNC(=O)CCCC/C=C/C(C)C)ccc1O`: the result in [4], in [5], in assay [6], in assay [7], in [8] and in [9] was inactive. For the same compound, the outcome in [10] is “inactive”; in [11], “inactive”; with CD40, CD40 (gene 958), “inactive”; in assay [12], “inactive”; in [13] it was “inactive”; in assay [14], “inactive”. The outcome in assay [16] is “inactive”; with CD69, CD69 (gene 969), “inactive”; in assay [17] it was “inactive”. Further, the AC50 in [10] was 0.384 µM (active); in assay [15], 4.62 µM (active) and 2.9 µM (active); with CD69, CD69 (gene 969), 27.1 µM (active).

For `COc1ccccc1Oc1c(NS(=O)(=O)c2ccc(C(C)(C)C)cc2)nc(-c2ncccn2)nc1OCCO`, the outcome in [4], in assay [5], in assay [7], in assay [9], in [10] and in [11] was inactive. Moreover, the outcome in the assay with CD40, CD40 (gene 958) is “inactive”; in [12], “inactive”; in assay [13] it was “inactive”; in assay [14] it was “inactive”; in assay [15] it was “inactive”; in [16], “inactive”. Moreover, the outcome was “inactive” with CD69, CD69 (gene 969) and “inactive” in [17]. Further, the AC50 was 7.97 µM (active) and 11.3 µM (active) in [6]; 3.9 µM (active) and 2.51 µM (active) in [8]; 10.4 µM (active) in [13].

`CNC(=C[N+](=O)[O-])NCCSCc1csc(CN(C)C)n1`: the compound was called inactive in [3], in [18], in [1] and in assay [2].

In the case of `COc1ccc(C(=O)c2ccccc2O)c(O)c1`, the AC50 in [4] was 17.3 µM (active) and 20 µM (active); in [6], 10 µM (active) and 14.4 µM (active); in assay [8], 7.73 µM (active); in assay [15] it was 6.03 µM (active). Besides, the outcome in assay [5], in [7], in [8], in assay [9], in assay [10] and in assay [11] was inactive. Besides, the outcome was “inactive” with CD40, CD40 (gene 958); “inactive” in assay [12]; “inactive” in assay [13]; “inactive” in [14]; “inactive” in assay [16]; “inactive” with CD69, CD69 (gene 969). The result in [17] was inactive.

(Values after PubChem BioAssay (EPA / NIEHS).)
